# According to ChEMBL document CHEMBL1201862, “PubChem BioAssay data set” (2004):
# The whole screen tested about 400,000 compounds, of which about 2,100 (0.53%) were called active. Not shown: some 14% with an inconclusive outcome. No rule for the calls is given here. This excerpt belongs to a sample that is enriched for actives.
# Molecular target: Ataxin-2 (Homo sapiens) (UniProt Q99700)
# Assay: qHTS for Inhibitors of ATXN expression.
# Type: functional
# Chain of Ataxin-2 (Homo sapiens) (Q99700 whole entry): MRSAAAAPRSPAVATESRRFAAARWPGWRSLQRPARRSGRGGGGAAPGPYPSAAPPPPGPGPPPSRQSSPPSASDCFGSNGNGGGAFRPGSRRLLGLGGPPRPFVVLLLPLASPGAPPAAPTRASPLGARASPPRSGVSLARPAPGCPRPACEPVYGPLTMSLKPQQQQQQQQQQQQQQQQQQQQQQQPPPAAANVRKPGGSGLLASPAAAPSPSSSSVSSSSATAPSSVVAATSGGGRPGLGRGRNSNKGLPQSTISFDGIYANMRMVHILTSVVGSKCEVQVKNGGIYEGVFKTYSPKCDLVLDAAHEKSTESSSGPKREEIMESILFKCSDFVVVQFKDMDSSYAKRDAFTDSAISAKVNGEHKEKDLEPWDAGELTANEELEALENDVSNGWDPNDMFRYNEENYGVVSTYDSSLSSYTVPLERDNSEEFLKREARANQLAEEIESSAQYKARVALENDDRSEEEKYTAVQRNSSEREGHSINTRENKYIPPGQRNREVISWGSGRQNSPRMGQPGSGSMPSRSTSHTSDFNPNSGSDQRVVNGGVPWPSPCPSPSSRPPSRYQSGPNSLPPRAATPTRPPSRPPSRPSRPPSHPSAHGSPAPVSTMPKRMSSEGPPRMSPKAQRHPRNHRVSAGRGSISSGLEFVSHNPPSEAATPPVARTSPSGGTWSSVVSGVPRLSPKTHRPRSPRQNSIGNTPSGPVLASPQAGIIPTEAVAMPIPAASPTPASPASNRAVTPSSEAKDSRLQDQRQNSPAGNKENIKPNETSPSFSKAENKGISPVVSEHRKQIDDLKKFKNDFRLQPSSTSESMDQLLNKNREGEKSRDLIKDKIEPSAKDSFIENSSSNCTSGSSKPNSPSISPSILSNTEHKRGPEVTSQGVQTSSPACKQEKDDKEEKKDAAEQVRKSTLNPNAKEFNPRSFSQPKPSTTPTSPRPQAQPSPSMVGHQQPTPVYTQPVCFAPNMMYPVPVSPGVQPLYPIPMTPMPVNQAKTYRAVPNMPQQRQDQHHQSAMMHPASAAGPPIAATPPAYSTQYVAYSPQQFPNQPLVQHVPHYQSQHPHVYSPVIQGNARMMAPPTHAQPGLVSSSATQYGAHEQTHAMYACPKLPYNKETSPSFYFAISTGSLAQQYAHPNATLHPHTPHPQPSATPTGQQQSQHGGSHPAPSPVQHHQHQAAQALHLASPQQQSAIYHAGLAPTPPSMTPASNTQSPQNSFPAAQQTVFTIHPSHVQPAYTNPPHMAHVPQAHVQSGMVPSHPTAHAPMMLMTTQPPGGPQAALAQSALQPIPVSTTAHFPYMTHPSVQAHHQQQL
row,Structure (SMILES),Potency
1,O=C(COC(=O)c1ccc(C(F)(F)F)cc1)NC(=O)NC1CCCC1,inactive
2,CCC1Cc2c(nc(N)c3c(N)nc(N4CCCCC4)c(C#N)c23)O1 (centres undefined),inactive
3,N#Cc1cc2c(=O)n3ccccc3nc2n(CCCN2CCOCC2)c1=O,inactive
4,COc1ccc(CN(C(=O)COc2ccc(C)c(C)c2)C2CCS(=O)(=O)C2)cc1OC (centres undefined),inactive
5,CCOCCCN=C(S)NCCNc1nc2ccc(C)cc2cc1C#N,inactive
6,C=CCn1c(=N)c(C(=O)NCCCOC)cc2c(=O)n3cccc(C)c3nc21,inactive
7,CCOC(=O)c1cc2c(=O)n3ccccc3nc2n(CCCOC)/c1=N\C(=O)C(C)Oc1ccccc1 (centres undefined),inactive
8,CN(C)CCCN1C(=O)c2cccc3c([N+](=O)[O-])ccc(c23)C1=O,inactive
9,O=C1CCCC(O)=C1C1C2=C(CCCC2=O)OC2=C1C(=O)CCC2,inactive
10,CC(Oc1cc(F)ccc1[N+](=O)[O-])C(=O)Nc1ccc(S(=O)(=O)N2CCCC2)cc1 (centres undefined),inactive
11,O=C1OCCN1C(=O)[C@H]1[C@H](c2ccccc2)C(c2cccc(Cl)c2)=NN1c1ccc(Br)cc1,inactive
12,O=C(NCc1ccccc1Cl)[C@H]1CCCN1C(=O)[C@H]1CCCN1C(=O)c1cccc2ccccc12,10 µM (active)
13,COCCCn1c(C)nnc1SCc1ccc(C(C)(C)C)cc1,inactive
14,COC(=O)Cc1c(C)c2ccc3c(c2oc1=O)CN(Cc1ccc(Cl)cc1)CO3,inactive
15,CCNC(=S)N/N=C/c1sc(N2CCCCC2)nc1-c1cccs1,inactive
16,N#Cc1ccc(NC(=O)CSc2nc3nc(O)cc(O)c3s2)cc1,inactive
17,COc1ccc2nc(N3CCC(O)CC3)c(C#N)cc2c1,inactive
18,Cn1c(=O)c([N+](=O)[O-])c(Cl)c2ccccc21,29.9 µM (active)
19,Cc1cc(C)cc(N2C(=O)C=CC2=O)c1,28.2 µM (active)
20,COCCN=C(S)N1CCN(c2cccc(C(F)(F)F)c2)CC1,inactive
21,Nc1nnnn1/N=C/c1ccccc1O,inactive
22,Cc1ccc(NC(=O)COC(=O)[C@H](C)N2C(=O)C3CC=CCC3C2=O)cc1S(=O)(=O)N(C)C (some centres undefined),inactive

row,Structure (SMILES),Potency
1,Cc1ccc(S(=O)(=O)c2cc3c(=O)n4ccccc4nc3n(Cc3ccco3)c2=N)cc1,inactive
2,Cc1nc2ccc(NC(S)=NC3CCCCC3)cc2nc1C,inactive
3,CCOC(=O)CSc1nnc2n(-c3ccccc3)c(=O)c3c4c(sc3n12)CC(C(C)(C)C)CC4 (centres undefined),35.5 µM (active)
4,CCCc1cc(=O)oc2cc(OCC(=O)NCCN3CCOCC3)c(Cl)cc12,inactive
5,O=S(=O)(c1ccccc1)N(CC(F)(F)F)c1ccc(C(O)(C(F)(F)F)C(F)(F)F)cc1,22.4 µM (active)
6,CCC(C)n1c(=N)c(C#N)cc2c(=O)n3cccc(C)c3nc21 (centres undefined),inactive
7,c1ccc2cc3c(NCCN4CCOCC4)ccnc3cc2c1,inactive
8,O=C(NCCCN1CCCC1=O)C1CCN(S(=O)(=O)c2ccccc2)CC1,inactive
9,COc1ccc(-c2nc3ccccc3c(=O)n2CCOc2c(C)cccc2C)cc1,inactive
10,C=C1C(=O)[C@]23C[C@H]1CCC2[C@@]1(C)C(C[C@@H]3O)[C@](C)(C(=O)OC)CC[C@@H]1O (some centres undefined),35.5 µM (active)
11,CN=C(S)N1N=C(c2ccc(C)cc2)CC1c1ccc(N(C)C)cc1 (centres undefined),inactive
12,COCCn1c(N)c(C#N)c2nc3ccccc3nc21,inactive
13,Cc1cc(/C=C(/C#N)c2nc3ccccc3[nH]2)c(C)n1-c1ccccc1C(=O)O,inactive
14,CCn1c(=N)c(C(=O)NCc2cccnc2)cc2c(=O)n3cc(C)ccc3nc21,inactive
15,Cc1ccc(CCC(=O)Nc2ccccc2C(=O)O)o1,inactive
16,O=C(CCNC(=O)c1ccc([N+](=O)[O-])cc1)Nc1nccs1,inactive
17,COc1ccc(CN2CCCC(C(=O)N3CCCCC3)C2)cc1 (centres undefined),inactive
18,O=C(Nc1ccncc1)c1ccc2ccccc2c1,inactive
19,CCc1nonc1NC(=O)COc1cc(C)c(Cl)c(C)c1,inactive
20,C=CCn1cccc(/C=C/C(=O)c2ccc(C(C)(C)C)cc2)c1=S,35.5 µM (active)
21,C=CCc1cc(/C=C2\C(=N)N3N=C(CC(=O)N4CCOCC4)SC3=NC2=O)cc(OC)c1O,inactive
22,c1ccc(C2=NN=C(c3ccncc3)c3ccc4ccccc4c3N2)cc1,inactive

row,Structure (SMILES),Potency
1,Cc1ccc(/C=C2/SC(=S)N(CCC(=O)N3CCN(C)CC3)C2=O)cc1,11.9 µM (active)
2,COc1cccc(-c2ccc3c(N)c(C(=O)Nc4cc(F)ccc4F)sc3n2)c1,inactive
3,N#Cc1c(N)n(-c2ccc(C(=O)O)cc2)c2nc3ccccc3nc12,inactive
4,COc1ccc(-c2cc(C(F)(F)F)n3nc(-c4ccccc4)cc3n2)cc1OC,inactive
5,O=C(O)CN1C(=O)C2C3CCC(C3)C2C1=O (centres undefined),inactive
6,CSc1ccccc1NC(=O)c1cc(CC(C)C)on1,inactive
7,COc1ccc(/C=N/OCC(=O)N=Nc2c(O)[nH]c3ccc(Br)cc23)cc1,inactive
8,CCNC(=O)N1CCN(S(=O)(=O)c2ccc3c(c2)OCCCO3)CC1,inactive
9,COc1ccc(N2CCN(CCN3C(=O)c4ccccc4C3=O)CC2)cc1,inactive
10,CN(C)C(=O)CCc1ccc2c3c([nH]c2c1)[C@]1(CCC2CCCC2)[C@@H](C(=O)N2CCOCC2)C[C@H](CC(=O)NCc2cccc(C(F)(F)F)c2)C(=O)N1CC3,31.6 µM (active)
11,CSc1ccc(/C=C/C(=O)OCC(=O)N2CCc3ccccc32)cc1,inactive
12,Cc1ccc(-c2ccc(S(=O)(=O)N3CC(C)OC(C)C3)cc2)cc1 (centres undefined),inactive
13,CC(C)(O)C#Cc1ncc(C(F)(F)F)cc1Cl,inactive
14,COCCN1C=C(C(=O)OC)C(c2ccccc2C(F)(F)F)C(C(=O)OC)=C1,inactive
15,COc1ccc(NC(=O)COC(=O)c2[nH]nc3ccccc23)c(OC)c1,inactive
16,CCOC(=O)/C(C#N)=C1\CC2CCC1(C)C2(C)C (centres undefined),inactive
17,Cc1cc(C)c2ccc(N)nc2c1O,39.8 µM (active)
18,Cc1ccc(OCCn2cnc(Cl)c2Cl)cc1,inactive
19,CCOC(=O)c1ccc(-c2ccc(/C=C(\C#N)C(=O)NCC3CCCO3)o2)cc1 (centres undefined),inactive
20,CN(C)c1ccc(NC2=C(Cl)C(=O)c3ccccc3C2=O)cc1,25.1 µM (active)
21,CCn1c(SCc2ccc(F)cc2)nc2c(c1=O)SCC2,inactive
22,COc1ccccc1-n1nnnc1S(=O)(=O)Cc1ccc(Cl)cc1,25.1 µM (active)

row,Structure (SMILES),Potency
1,CCn1nc(C(=O)NNC(=O)c2cc(Cl)ccc2OC)c2ccccc2c1=O,39.8 µM (active)
2,C=C[S+]([O-])c1sc(Cl)c(N2CCOCC2)c1[N+](=O)[O-] (centres undefined),15 µM (active)
3,CCSc1nnc(NC(=O)c2ccccn2)s1,25.1 µM (active)
4,CN(C)c1nc(-c2ccccc2)c2cc(Cl)ccc2n1,inactive
5,CC(=O)Nc1ccc(N2C(=O)c3cccc4c(O)ccc(c34)C2=O)cc1,inactive
6,COc1ccc(S(=O)(=O)NCC2CCCN(C(=O)c3cccnc3)C2)cc1 (centres undefined),inactive
7,Cc1cccc(/N=c2\oc3cc(O)ccc3cc2C(N)=O)c1,inactive
8,COc1ccc(OC)c(/C=C/C(=O)N(C)CC(=O)Nc2cc(C)ccc2C)c1,inactive
9,COc1cc(OC)c2c(C)cc(=O)oc2c1C(CCN1CCOCC1)c1ccc2c(c1)OCO2 (centres undefined),20 µM (active)
10,CCN1CCN(Cc2c(O)ccc3c(C)c(-c4ccc(OC)cc4)c(=O)oc23)CC1,inactive
11,O=C(NC(c1ccc(F)cc1)c1ccc2ccccc2n1)C1CCN(CCOc2ccc(Cl)cc2Cl)CC1 (centres undefined),22.4 µM (active)
12,COc1ccc(Cn2c(C(=O)O)c(CNCc3ccc(C)o3)c3ccc(C)cc32)cc1,17.8 µM (active)
13,CCOc1ccc(-c2cnc3ccccc3n2)cc1,inactive
14,Cc1cc(N2CCOCC2)ccc1/C=C1/SC(=O)NC1=O,inactive
15,CC(=O)c1sc2nc(-c3ccc(C)cc3)c3c(c2c1N)CCCC3,inactive
16,COC(=O)C1=C(C)N(Cc2ccccc2)C(NCc2ccc(OC)cc2)=N[C@H]1c1cccc(F)c1,35.5 µM (active)
17,CCN(Cc1cc(=O)n2cc(Cl)c(C)c(Cl)c2n1)Cc1nc(O)c2ccccc2n1,inactive
18,O=c1c(Br)c(Br)cnn1-c1ccccc1,4.23 µM (active)
19,O=C1c2cccc3cc([N+](=O)[O-])cc(c23)C(=O)N1CC1CCCO1 (centres undefined),inactive
20,C=C(C)COc1ccc(-c2[nH]nc(C)c2-c2ccc(Br)cc2)c(O)c1,25.1 µM (active)
21,CCC(C)[C@H](N)C(=O)NC[C@H]1CC[C@H](C(=O)N[C@@H](Cc2ccccc2)C(=O)O)CC1 (some centres undefined),inactive
22,Cc1cc2nc(-c3cccnc3O)[nH]c2cc1C,inactive

row,Structure (SMILES),Potency
1,CCCCCc1c(-c2ccccc2OC)ncn1CCc1ccccc1OC,31.6 µM (active)
2,N#Cc1c(N)n(CCOC(=O)c2cccc([N+](=O)[O-])c2)c2nc3ccccc3nc12,inactive
3,CC(C)OC(=O)CSc1nc(Cc2ccccc2)nc2ccccc12,inactive
4,Cc1cccc(N2C(=O)c3cccc4c(N(C)CCO)ccc(c34)C2=O)c1,inactive
5,CC1=NNC(=O)/C1=C\c1cn(-c2ccccc2)nc1-c1ccc(Cl)cc1,10 µM (active)
6,Cn1nnc(NC(=S)NC(=O)c2ccc3ccccc3c2)n1,inactive
7,CC(C)CN1C(=O)/C(=C/c2c[nH]nc2-c2ccccc2)SC1=S,39.8 µM (active)
8,Cc1cc(C)cc(OCC(O)CN2CCC(CN3C(=O)c4cccc5cccc(c45)C3=O)CC2)c1 (centres undefined),28.2 µM (active)
9,CCOC(=O)N1CCC2(CC1)C(C#N)=C(N)Oc1c2sc2nc(C)cc(C)c12,25.1 µM (active)
10,CCN1CCN(S(=O)(=O)c2ccc3c4c(cccc24)C(=O)N3CC)CC1,inactive
11,O=C1C(Br)=Cc2cccc3cccc1c23,inactive
12,COc1cc(NC(=O)c2sc3ncn(CC(=O)N4CCC(C)CC4)c(=O)c3c2C)cc(OC)c1OC,inactive
13,O=C(NCc1ccccc1Cl)c1ccc2c(=O)n(CC3CCCO3)c(=S)[nH]c2c1 (centres undefined),inactive
14,Cc1ccc(C(=O)CSc2nnc(C3CC3)n2C2CC2)s1,inactive
15,CC(C)c1cc(NCCOCCO)n2c(nc3ccccc32)c1C#N,inactive
16,O=C1c2ccccc2-c2ncnc3c(N4CCOCC4)cc(N4CCOCC4)c1c23,17.8 µM (active)
17,Cc1ccc(O)c(NC(=S)NC(=O)c2ccc(-c3ccc(Cl)cc3)o2)c1,22.4 µM (active)
18,CCOc1ccccc1NC(=O)Nc1ccc2nc(N3CCN(C)CC3)cc(C)c2c1,31.6 µM (active)
19,COc1cc(/C=C(\C#N)c2nc3ccccc3s2)ccc1OCC(=O)Nc1ccccc1,inactive
20,NC(c1csc(NC(=O)Nc2cccc(C(F)(F)F)c2)n1)C1CCCCC1 (centres undefined),28.2 µM (active)
21,COc1ccc(S(=O)(=O)NCCc2cn3nc(C)c(C)nc3n2)cc1,inactive
